The supplement of paper PMC7858590

What follows are compounds tested on human monocyte-derived macrophages (polarized) (assay: cell shape (eccentricity) Z-score vs DMSO control; higher = more elongated, M2-like morphology). Settings: 5 µM; 24 h; macrophage state: M1-polarized (IFNg + TNFa), cytokines present during treatment.
Description: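 Primary-screen hits were rescreened on polarized hMDMs with the differentiating cytokines (IL-4 + IL-13 or IFNg + TNFa) kept in the medium during treatment with compound at 5 uM for 24 h. The eccentricity Z-score vs DMSO wells is averaged over experiments.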

Structure (SMILES)	cell shape (Z-score)
O=c1cc(-c2ccccc2F)[nH]c2cc3c(cc12)OCO3	0.5
c1ccc2c(Oc3nc(Nc4ccc(N5CCOCC5)cc4)c4ncn(C5CCCCC5)c4n3)cccc2c1	9.34
CC(NCCC(c1ccccc1)c1ccccc1)c1ccccc1 (stereo not given)	-8.8
CCCCOC(=O)c1ccc(N)cc1	-0.788
O=c1ncccn1[C@@H]1O[C@H](CO)[C@@H](O)[C@H]1O	-0.513
CNC(=O)c1cc(Oc2ccc(NC(=O)Nc3ccc(Cl)c(C(F)(F)F)c3)cc2)ccn1	14
N#CCNC(=O)c1ccc(-c2ccnc(Nc3ccc(N4CCOCC4)cc3)n2)cc1	22.9
CC1CNCCN1S(=O)(=O)c1cccc2cnccc12 (stereo not given)	-1.72
Cn1c2ccccc2c2c3c(c4c5ccccc5n(CCC#N)c4c21)CNC3=O	4.83
Cn1c([N+](=O)[O-])cnc1COC(N)=O	-4.21
N#Cc1ccc(COC[C@H]2O[C@@H](n3c(NCc4ccc(Cl)c(Cl)c4)nc4c(N)ncnc43)[C@H](O)[C@@H]2O)cc1	-3.47
O=c1cc(-c2cccc3c2Sc2ccccc2S3)oc(N2CCOCC2)c1	-7.49
Cc1nn(C)c2nc(NNC(=O)Nc3cc(Cl)nc(Cl)c3)cc(C(C)C)c12	7.42
COc1nccnc1NS(=O)(=O)c1ccc(NC(=O)/C=C/c2ccc([N+](=O)[O-])s2)cc1	-4.64
COc1cccc2c1C(=O)c1c(O)c3c(c(O)c1C2=O)C[C@@](O)(C(C)=O)C[C@@H]3O[C@H]1C[C@H](N)[C@H](O)[C@H](C)O1	8.83
COc1c(OC)c2occc2c2oc(=O)ccc12	-1.24
O=C(c1ccc(/C=C/c2n[nH]c3ccccc23)cc1)N1CCNCC1	28.4
COC(=O)C(CCCN=C(N)N)NC(=O)CCCc1c(-c2ccccc2)[nH]c2c(F)cc(F)cc12 (stereo not given)	0.683
CCCCCc1c2c(cc(O)c1C(=O)O)OC(=O)c1c(cc(OC)cc1C(=O)CCCC)O2	2.35
N[C@@H](CC(=O)N1CCn2c(nnc2C(F)(F)F)C1)Cc1cc(F)c(F)cc1F	2.26
COc1cccc2c1C(=O)c1c(O)c3c(c(O)c1C2=O)C[C@@](O)(C(=O)CO)C[C@@H]3O[C@H]1C[C@H](N)[C@H](O)[C@H](C)O1	22
COc1ccc2oc(-c3ccccc3OC)cc(=O)c2c1	0.285
O=C(Nc1ccc(OC(F)(F)F)cc1)c1sccc1NCc1ccnc2ccccc12	3.81
Cn1cnc(-c2cc3nccc(Oc4ccc(NC(=S)NC(=O)Cc5ccccc5)cc4F)c3s2)c1	3.19
Cc1c(-c2ccnc(Nc3ccc(N4CCNCC4)cc3)n2)sc(=O)n1C	7.79
Clc1ccc(C2(c3ccc(-c4cn[nH]c4)cc3)CCNCC2)cc1	24.9

Same assay, conditions: 5 µM; 24 h; macrophage state: M2-polarized (IL-4 + IL-13), cytokines present during treatment

Structure (SMILES)	cell shape (Z-score)
Cc1cc2nc3c(=O)[nH]c(=O)nc-3n(C)c2cc1C=O	6.26
CC(C)C1C2CCC(C2)C1N (stereo not given)	-1.17
CCN(CCCCOC(=O)c1ccc(OC)c(OC)c1)C(C)Cc1ccc(OC)cc1 (stereo not given)	-4.84
C[C@@]12C[C@]3(O)O[C@H](O1)C1(COC(=O)c4ccccc4)[C@H]3C[C@@]12O[C@@H]1O[C@H](COC(=O)c2ccccc2)[C@@H](O)[C@H](O)[C@H]1O	-2.92
COC(=O)Nc1nc2cc(Sc3ccccc3)ccc2[nH]1 [Fenbendazole]	-14.3
COc1cc(O)c2c(=O)c(OC)c(-c3ccc(OC)c(OC)c3)oc2c1	-8.25
CN1[C@@H](CC(=O)c2ccccc2)CCC[C@H]1C[C@H](O)c1ccccc1	4.11
CN1c2cc3c(cc2N=C(c2ccc(C(=O)O)cc2)c2ccccc21)C(C)(C)CCC3(C)C	-8.56
CCCSc1ccc2[nH]c(NC(=O)OC)nc2c1	-6.38
CC(CCCCC(=O)Nc1ccc(C(F)(F)F)cc1)NCCc1cnc[nH]1 (stereo not given)	-6.34
O=C(O)Cc1nn(Cc2ccc(Br)cc2F)c(=O)c2ccccc12	-1.61
Cc1cc(CC(C)CC(C)(C)C)n(O)c(=O)c1 (stereo not given)	0.506
O=C1c2c(O)ccc(O)c2C(=O)c2c(NCCNCCO)ccc(NCCNCCO)c21	-1.14
OC(CN1CCNCC1)Cn1c2ccc(Br)cc2c2cc(Br)ccc21 (stereo not given)	-13.7
